From PubChem
Sampled rows, rich in hits. Any-hit rate of the full collection: about 19%.
DT40 TDP1 no CPT = qHTS for Inhibitors of human tyrosyl-DNA phosphodiesterase 1 (TDP1): qHTS in cells in absence of CPT. DT40 Tdp1-/- hTDP1 cells, no CPT, ATP luminescence, 48 h. Potency, µM (series often up to 46.2 µM), for inactives: at the highest dose activity change, negative = growth inhibition, usual class: inhibitors. 420,000 tested, 15% active; further: potency means the concentration at half of the fitted maximal effect; nearly all actives have a fitted effect of over 55% in size
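Luminescent ATP content (CellTiter-Glo) served as the growth readout. Knockout chicken DT40 cells expressing human TDP1 were exposed to compounds without camptothecin for a minimum 48 hr at 37 °C.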
Giardia kill = Giardia lamblia killing | AID 540267 | Giardia lamblia trophozoite viability | activity change, % at 7.66 µM, hits read low | 340,000 tested, 0.15% active; in the data active means activity change below about -80%; inconclusive means between about -30% and that limit;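 further: parasites exposed to compound for two days anaerobically before the ATP read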
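Each well holds 100 Giardia trophozoites and compound. After two days (48 hrs) at 37 deg C in anaerobic conditions, ATP is quantified by luminescence.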
ELG1 repair inh = ELG1-dependent DNA repair inhibition; HEK293T ELG1-luciferase reporter, luminescence, 16 h; DNA damage induced by 5-fluorouridine; Potency, µM (series often up to 46.1 µM), for the others: at the highest dose activity change, negative = inhibition, most hits filed as inhibitors; 330,000 tested, 2.3% active; further: potency means the concentration at half of the fitted maximal effect; nearly all actives have a fitted effect of over 55% in size
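HEK293T cells expressing luciferase-tagged ELG1 (2,000/well) received 5-Fluorouridine plus compound or DMSO for 16 hr at 37 °C. Luciferase was read by ONE-Glo luminescence after 30 min at room temperature.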
TDP1 cell CPT = DT40-hTDP1 cell growth loss with CPT | chicken DT40 Tdp1-/-;hTDP1 cells + 20 nM CPT, ATP luminescence, 48 h | Potency, µM (doses to about 46.2 µM), for inactives: at the highest dose activity change, negative = growth inhibition, actives largely listed as inhibitors | 420,000 tested, 12% active | AID 686979; further: potency means the concentration at half of the fitted maximal effect; nearly all actives have a fitted effect of over 55% in size
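Cell growth measured by CellTiter-Glo luminescence after a minimum 48 h, 37 C compound exposure with 20 nM CPT in Tdp1-knockout DT40 cells stably expressing hTDP1, seeded 400/well; qHTS titration format.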
TDP1 block = TDP1 (human) enzyme inhibition | 350,000 tested, 0.28% active | Potency, µM (titrated, usually from 130 µM), inactives show top-dose activity change, negative = inhibition, actives largely listed as inhibitors | recombinant TDP1, AlphaScreen DNA substrate cleavage; further: potency means the concentration at half of the fitted maximal effect; nearly all actives have a fitted effect of over 40% in size
Target sequence (Q9NUW8 whole entry, looked up): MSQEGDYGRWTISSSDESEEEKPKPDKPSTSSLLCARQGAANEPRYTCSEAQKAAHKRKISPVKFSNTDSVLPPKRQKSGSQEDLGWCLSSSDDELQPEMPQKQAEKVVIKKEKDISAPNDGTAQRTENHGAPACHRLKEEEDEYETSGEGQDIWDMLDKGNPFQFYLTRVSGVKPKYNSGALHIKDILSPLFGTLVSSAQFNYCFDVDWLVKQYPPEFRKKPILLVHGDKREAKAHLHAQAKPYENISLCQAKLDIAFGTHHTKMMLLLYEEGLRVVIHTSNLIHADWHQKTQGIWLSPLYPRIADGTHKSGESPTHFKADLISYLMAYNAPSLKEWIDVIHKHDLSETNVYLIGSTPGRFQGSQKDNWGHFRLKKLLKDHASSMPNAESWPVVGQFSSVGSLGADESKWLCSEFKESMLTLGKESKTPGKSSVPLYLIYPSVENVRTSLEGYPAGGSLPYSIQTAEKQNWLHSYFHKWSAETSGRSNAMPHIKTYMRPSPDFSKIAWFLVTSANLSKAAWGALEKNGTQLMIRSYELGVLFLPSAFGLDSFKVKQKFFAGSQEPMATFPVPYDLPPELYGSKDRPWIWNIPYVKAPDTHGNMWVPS
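Compounds were preincubated with Tdp1 (1 nM final) for 15 min at room temperature before substrate (15 nM final) started a 5 min reaction; beads (10 ug/ml final) were then added for 10 min before AlphaScreen detection.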
IL-1B inflam inh = blocks inflammasome-driven IL-1 beta release. THP-1 LPS/ATP IL-1B secretion, AlphaLISA, 16 h; hits give low values. 360,000 tested, 4.7% active. activity change, % at 57.5 µM; in the data active means activity change below about -50%; inconclusive means mostly about -30% to -49%
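Secreted IL-1B measured by AlphaLISA bead assay after 16 h compound exposure of THP-1 cells; compounds (final up to 57.5 uM) added 1 h before LPS (250 ng/mL) and ATP (1.25 mM) stimulation; lower signal means less secretion.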
Numbers without * were called inactive; ? = inconclusive; . = no result shown; [ ] = dose if it differs, or a comment. Unless noted, the call rests on the fitted dose curve; in most records, active means well fitted curve in the direction sought with a large enough effect; inconclusive means small, poorly fitted or top-dose-only effect, or another doubt; inactive means no such curve, though single readings can be large; an effect the other way counts as inactive or inconclusive. On the % scale 0 is the no-effect control and ±100 the full control effect.

SMILES | DT40 TDP1 no CPT | Giardia kill | ELG1 repair inh | TDP1 cell CPT | TDP1 block | IL-1B inflam inh
CCc1cccc2c(C(=O)CCl)c[nH]c12 | 20.6µM* | -8.7 | 0.4% | 14.6µM* | 5.5% | -94.7*
CC(=O)Nc1cccc(Nc2nc3ccccc3n3c(C)nnc23)c1 | 2.31µM* | . | . | 2.59µM* | -1.3% | .
COc1cc(C#Cc2c(-c3cncn3C)n(C)c3ccc(Br)cc23)cc(OC)c1 | 18.4µM* | -8.0 | 9.2µM* | ? | 4.2% | 0.0
Cc1cc(F)ccc1S(=O)(=O)N1CCCOC1CNC(=O)C(=O)NC1CC1 (centres undefined) | -9.8% | -4.2 | 0.0% | 7.1% | 0.0% | 5.8
N=c1n(CCN2CCCC2)c2ccccc2n1CC(O)c1ccc(Cl)c(Cl)c1 (centres undefined) | 3.66µM* | 2.9 | ? | 5.8µM* | 3.7% | -21.9
O=C(Cc1n[nH]c(=O)c2ccccc12)NCc1ccccc1 | -19.9% | 5.8 | 3.2% | ? | 0.0% | 9.7
Cc1ccc(S(=O)(=O)CCC(=O)Nc2cc(C)on2)cc1 | -9.0% | . | . | -7.0% | . | 11.9
CCOC(=O)N1CCc2c(sc3c2c(=O)n(CCc2ccccc2)c(=O)n3CC(=O)Nc2ccccc2C)C1 | 8.2µM* | . | . | 8.2µM* | 6.4% | .
O=C(NC1CC1)[C@@H]1C[C@@H](Sc2nc3ccccc3[nH]2)CN1CC1CCCCC1 | ? | . | . | -3.1%[9.04 µM] | . | .
Cc1ccc2nc(-c3ccc(Cl)cc3)c(CC3CCCCC3)n2c1 | ? | . | . | ? | . | -2.8
N#C/C(=C/c1ccc(Sc2nc3ccccc3[nH]2)o1)c1cccc(F)c1 | ? | 0.2 | 18.4µM* | 20.6µM* | -3.5% | -93.6*
COc1ccc(Cl)c2sc(N(CCN(C)C)C(=O)c3ccc4c(c3)OCCO4)nc12 | ? | 7.7 | 15.3% | ? | -4.8%[0.505 µM] | -95.6*
Cc1ccc(-c2nnc(NC(=O)CCS(=O)(=O)c3ccc(F)cc3)o2)c(C)c1 | -5.9% | 6.0 | 3.0% | -6.4% | -0.4% | 6.5
CCOc1cc2[nH]c(=S)n(Cc3ccc(C(=O)O)cc3)c(=O)c2cc1OCC | -3.2% | 36.8 | -0.1% | 9.7% | . | 35.2
O=C(Cc1ccccc1)NN1C(=O)/C(=C/c2ccccc2C(=O)O)SC1=S | 7.9% | ? | 5.1% | 0.5% | 2.7% | 37.3
O=C(CCCCn1ccc(=O)[nH]c1=O)Nc1ccc(O)c(C(=O)O)c1 | -8.8% | 4.5 | . | -3.5% | . | -2.2
COc1cc(NC(=O)Cn2ccn(Cc3ccccc3OC)c(=O)c2=O)cc(OC)c1 | -8.0% | . | . | -0.1% | 2.6% | .
c1ccc(-c2nc(NCC3CCCO3)c3oc4ccccc4c3n2)cc1 (centres undefined) | ? | -10.4 | 16.4µM* | -19.7% | -3.0% | 3.6
C=CCn1c(=O)/c(=C/c2ccc(F)cc2)s/c1=C(\C#N)c1nnc2n1CCCCC2 | 16.4µM* | -0.2 | ? | 23.1µM* | 5.2% | -67.1*
CCCCn1c(=O)c2oc3ccccc3c2n(Cc2cccc(F)c2)c1=O | ? | . | . | ? | 0.0% | .
COc1ccc2[nH]cc(CCNc3ccnc(-c4cccnc4)n3)c2c1 | ? | . | . | 20.6µM* | . | .
COc1ccc(S(=O)(=O)Cc2ccc(C(=O)O)o2)cc1 | 19.6% | 0.3 | -3.1% | 10.4% | . | 8.9
O=C(NNc1ccc(Cl)nn1)c1ccc(Cl)cc1 | -10.1% | 19.9 | -1.2% | -16.7% | 7.6% | -20.8
O=C(NNC(=O)c1cccnc1SCc1cccc([N+](=O)[O-])c1)c1ccc(F)cc1 | 11.6µM* | -9.5 | ? | 23.1µM* | -1.1% | -1.4
CCOC(=O)N1CCN(C(=O)C2CCCN(S(=O)(=O)c3ccc(C)cc3)C2)CC1 (centres undefined) | 16.4µM* | -3.5 | -6.5% | ? | 3.3% | 18.4
SMILES | DT40 TDP1 no CPT | Giardia kill | ELG1 repair inh | TDP1 cell CPT | TDP1 block | IL-1B inflam inh
Cc1ccc(Oc2ccc(NS(=O)(=O)c3cccc(C(=O)O)c3)cc2)cc1 | 7.31µM* | -3.3 | -0.2% | -2.7% | 0.2% | 28.5
O=c1c(S(=O)(=O)c2ccc(Cl)cc2)cn(Cc2ccccc2F)c2ccc(F)cc12 | 23.1µM* | 0.1 | -23.5% | ? | 0.6% | -11.7
Cc1ccc(C(=O)NNc2nc3ccccc3nc2C(F)(F)F)cc1 | 23.1µM* | -11.4 | -13.0% | ? | 1.0% | 1.9
O=C1C2CCCN2C(=S)N1c1ccc(Cl)cc1 (centres undefined) | ? | 8.0 | -3.6% | -27.9% | -12.7% | -13.9
COc1ccc(-c2coc3c(C(=O)Nc4cccc(NS(C)(=O)=O)c4)cccc23)c(C)c1 | 20.6µM* | . | . | ? | . | -14.9
COc1ccc(C(=O)c2coc3c2C(=O)C(=O)c2ccccc2-3)cc1 | 4.61µM* | 4.0 | ? | 2.59µM* | 10.7% | 12.6
CC1(C)CC(=O)C(CS(=O)(=O)c2ccccc2)=C(Cl)C1 | 2.91µM* | 5.7 | -7.6% | 5.17µM* | 0.7% | -19.0
CC1CCCCN1C(=O)CSc1nc2ccccc2nc1Cc1ccccc1 (centres undefined) | ? | . | . | ? | -2.7% | .
O=c1nc(Nc2ccc(Br)cc2)sc2ccc([N+](=O)[O-])cc12 | -1.7% | -22.5 | 6.0% | -16.4% | . | 22.9
CC(C)CC(=O)OC1C(N2CCOCC2)c2c(ccc(/C=C/C(=O)N3CCOCC3)c2O)OC1(C)C (centres undefined) | ? | 0.1 | 16.4µM* | ? | 5.8% | 14.3
O=C(NC1CCCCC1)C(c1cc2ccccc2o1)N1CCOCC1 (centres undefined) | 0.0% | . | . | 5.8% | . | -20.8
COc1cccc(Cn2c(CNS(=O)(=O)c3ccc4c(c3)CCCC4)nc3cccnc32)c1 | ? | . | . | ? | 4.4% | .
CC(=O)N1CCN(c2ccc(NC(=O)c3ccc(Cl)c([N+](=O)[O-])c3)cc2)CC1 | -15.2% | 5.0 | -13.3% | ? | . | -52.4*
O=C(CN1CCN(c2ccccc2)CC1)Nc1ccc2c(c1)OCCO2 | 3.7% | 6.5 | 3.3% | -4.8% | -2.9% | -0.2
O=C(NCc1nnc2n1CCN(Cc1cccc(C(F)(F)F)c1)CC2)c1ccncc1 | -14.9% | . | . | -21.7% | . | .
NCCCC[C@@H](N)C(=O)O | -20.5% | . | . | 9.1% | 5.6% | .
O=C(O)c1c[nH]c2nccnc12 | 2.6% | . | . | 2.5% | . | ?
